11 compounds from PubChem BioAssay (Tox21) can be followed below.

SMILES strings stand for the structures. Values joined by “and” are separate entries in the source; they are usually repeats but may differ in a detail not shown here. Equal values may be shown once. Results filed as inconclusive are left out. Some structures have more than one record in an assay (separate samples or runs), and their calls can disagree. Active and inactive are the calls of the source. The call rests on the fitted dose curve; in most records, active means well fitted curve in the direction sought with a large enough effect in the repeat runs; inconclusive means weak or mixed curves; inactive means no such curve, though single readings can be large; an effect the other way counts as inactive or inconclusive.

Test [1] is described as follows: qHTS RealTime-Glo MT Cell Viability Assay in HEK293 cells - 16 hour (AID 1224872). Further: nearly all actives have a fitted effect of over 50% in size. Further: potency means the concentration at half of the fitted maximal effect. The method in brief:
(§1)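 Viability tracked continuously by luminescence as live cells reduce a prosubstrate for NanoLuc; HEK293 cells preincubated 5 h, compound-treated at 37 C, and read at 0, 8, 16, 24, 32 and 40 h.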

A short description of test [2]: qHTS RealTime-Glo MT Cell Viability Assay in HepG2 cells - 8 hour (AID 1224873). Further: nearly all actives have a fitted effect of over 55% in size. Further: potency means the concentration at half of the fitted maximal effect. The gist of the method:
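HepG2 cells mixed with RealTime-Glo MT reagents (NanoLuc plus cell-permeant prosubstrate) were seeded at 600 cells/well, incubated 5 h at 37 C/5% CO2, then pinned with compounds in DMSO; nonlytic luminescence tracked viability during 40 h treatment.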
Background: In qHTS, concentration-response curves come from the screen itself.

The nature of test [3]: qHTS RealTime-Glo MT Cell Viability Assay in HEK293 cells - 40 hour (AID 1224874). Further: nearly all actives have a fitted effect of over 50% in size. Further: potency means the concentration at half of the fitted maximal effect. The settings on record: RealTime-Glo luminescence; max response: stronger effect = lower value. The method in brief: (§2)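 HEK293 cells mixed with RealTime-Glo reagents (NanoLuc plus cell-permeant prosubstrate) at 600 cells/well, preincubated 5 h at 37 C/5% CO2, then given 23 nL compound in DMSO. Nonlytic luminescence from viable cells was read at 0, 8, 16, 24, 32 and 40 h.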

Test [4] is described as follows: A CellTox Green Cytotoxicity Assay to monitor cytotoxicity in HEK293 cells - 24 hour (AID 1224875). Further: nearly all actives have a fitted effect of over 45% in size. Further: potency means the concentration at half of the fitted maximal effect. The gist of the method: (§3)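 HEK293 cells premixed with CellTox Green dye were seeded at 600 cells/well and left 5 h at 37 C/5% CO2 before pin transfer of 23 nL compound in DMSO. Fluorescence from dye bound to dead-cell DNA was read during 40 h treatment.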
Test [5] is described as follows: A CellTox Green Cytotoxicity Assay to monitor cytotoxicity in HepG2 cells - 16 hour (AID 1224876). Further: nearly all actives have a fitted effect of over 45% in size. Further: potency means the concentration at half of the fitted maximal effect. The gist of the method:
(§4)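 HepG2 cells were seeded together with the CellTox Green dye at 600 cells/well, left 5 h at 37 C/5% CO2, then given compounds in DMSO. Fluorescence from dye bound to dead-cell DNA was read repeatedly over 40 h of treatment at 37 C.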

Test [6] is described as follows: qHTS RealTime-Glo MT Cell Viability Assay in HepG2 cells - 32 hour (AID 1224877). Further: nearly all actives have a fitted effect of over 55% in size. Further: potency means the concentration at half of the fitted maximal effect. The gist of the method:
(§5)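 Viability was tracked continuously by NanoLuc luminescence from prosubstrate reduced by living HepG2 cells, at successive time points over 40 h of compound exposure. Cells with reagent were preincubated 5 h at 37 °C before compound addition.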

Test [7] in a line: A CellTox Green Cytotoxicity Assay to monitor cytotoxicity in HepG2 cells - 24 hour (AID 1224878). Further: nearly all actives have a fitted effect of over 45% in size. Further: potency means the concentration at half of the fitted maximal effect. The method in brief:
as §4

A short description of test [8]: A CellTox Green Cytotoxicity Assay to monitor cytotoxicity in HepG2 cells - 40 hour (AID 1224879). Further: nearly all actives have a fitted effect of over 40% in size. Further: potency means the concentration at half of the fitted maximal effect. The method in brief: as §4
The nature of test [9]: qHTS RealTime-Glo MT Cell Viability Assay in HEK293 cells - 0 hour (AID 1224880). Further: top concentration of the series differs between compounds; nearly all actives have a fitted effect of over 45% in size. The method in brief: as §2
Test [10] can be described thus: A CellTox Green Cytotoxicity Assay to monitor cytotoxicity in HEK293 cells - 32 hour (AID 1224881). Further: nearly all actives have a fitted effect of over 40% in size. Further: potency means the concentration at half of the fitted maximal effect. The gist of the method: as §3
Test [11] is described as follows: A CellTox Green Cytotoxicity Assay to monitor cytotoxicity in HepG2 cells - 0 hour (AID 1224882). Further: nearly all actives have a fitted effect of over 35% in size. The method in brief: as §4
Test [12] in a line: A CellTox Green Cytotoxicity Assay to monitor cytotoxicity in HepG2 cells - 32 hour (AID 1224883). Further: nearly all actives have a fitted effect of over 50% in size. Further: potency means the concentration at half of the fitted maximal effect. The gist of the method: as §4
Test [13] in a line: A CellTox Green Cytotoxicity Assay to monitor cytotoxicity in HEK293 cells - 8 hour (AID 1224884). Further: nearly all actives have a fitted effect of over 35% in size. Further: potency means the concentration at half of the fitted maximal effect. The gist of the method: as §3
Test [14] is described as follows: qHTS RealTime-Glo MT Cell Viability Assay in HepG2 cells - 16 hour (AID 1224885). Further: nearly all actives have a fitted effect of over 50% in size. Further: potency means the concentration at half of the fitted maximal effect. The method in brief:
as §5

Test [15] is described as follows: qHTS RealTime-Glo MT Cell Viability Assay in HEK293 cells - 24 hour (AID 1224886). Further: nearly all actives have a fitted effect of over 50% in size. Further: potency means the concentration at half of the fitted maximal effect. The method in brief: as §1
Test [16] can be described thus: A CellTox Green Cytotoxicity Assay to monitor cytotoxicity in HEK293 cells - 16 hour (AID 1224888). Further: nearly all actives have a fitted effect of over 35% in size. The gist of the method:
as §3

Test [17] in a line: qHTS RealTime-Glo MT Cell Viability Assay in HepG2 cells - 0 hour (AID 1224889). Further: nearly all actives have a fitted effect of over 50% in size. Further: potency means the concentration at half of the fitted maximal effect. The gist of the method:
as §5

Test [18] is described as follows: A CellTox Green Cytotoxicity Assay to monitor cytotoxicity in HepG2 cells - 8 hour (AID 1224890). Further: nearly all actives have a fitted effect of over 45% in size. Further: potency means the concentration at half of the fitted maximal effect. The method in brief:
as §4

Test [19] is described as follows: qHTS assay to identify small molecule antagonists of the estrogen receptor alpha (ER-alpha) signaling pathway using the BG1 cell line in the presence of 0.1 nM 17-beta-estradiol - cell viability counter screen (AID 1259241). Further: nearly all actives have a fitted effect of over 40% in size. Further: potency means the concentration at half of the fitted maximal effect. The gist of the method: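 Cells were plated and left 24 hr, compounds in DMSO were pinned in, 17beta-estradiol was added to 0.1 nM final, and after 22 hr CellTiter-Fluor reagent was added for 30 min before fluorescence was read.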

Test [20] can be described thus: qHTS RealTime-Glo MT Cell Viability Assay in HEK293 cells - 8 hour (AID 1224887). Further: nearly all actives have a fitted effect of over 50% in size. Further: potency means the concentration at half of the fitted maximal effect. The method in brief:
as §2
On the % scale 0 is the no-effect control and ±100 the full control effect.

`CCCCCCCC(=O)OCC(COC(=O)CCCCCCC)OC(=O)CCCCCCC`: the Potency entry in test [1], in test [2], in test [4], in test [5], in test [6] and in test [7] was “inactive” in each case. Besides, the Potency result in test [8], in [9], in [10], in [11], in [12] and in [13] was “inactive” throughout. For the same compound, the Potency result in test [14], in [15], in [16], in [17], in test [18] and in test [19] was “inactive” throughout. Further, the max response in [3] is 4.45% (inactive) and -0.248% (inactive) and 1.22% (inactive).

`CC1(C)O[C@@H]2C[C@H]3[C@@H]4CCC5=CC(=O)C=C[C@]5(C)[C@@]4(F)[C@@H](O)C[C@]3(C)[C@]2(C(=O)CO)O1`: the Potency entry in test [1], in [2], in test [5], in [6], in test [7] and in test [8] was “inactive” in each case. In addition, the Potency result in [9], in test [11], in test [12], in [14], in test [15] and in test [20] was “inactive” in each case. For the same compound, the Potency entry in [18] and in [19] was “inactive” each time. Besides, the max response in test [3] is -22.1% (inactive) and -11.6% (inactive) and -2.14% (inactive). The Potency result was “inactive and 9.52 µM (active)” in [10]; “inactive and 9.52 µM (active)” in test [13]; 22 µM (active) and 12.3 µM (active) in test [17].

Regarding `CCCCC(CC)C(=O)O` (centres undefined), the Potency result in test [1], in [2], in [4], in test [5], in test [6] and in test [7] was “inactive” each time. Also, the Potency entry in test [8], in [9], in test [10], in [11], in test [12] and in test [13] was “inactive” each time. The Potency entry in [15], in [20], in test [16], in [17], in [18] and in test [19] was “inactive” in each case.

Take `COc1ccc(CN(CCN(C)C)c2ccccn2)cc1`: the Potency entry in test [4], in test [5], in test [7], in test [8], in [10] and in test [11] was “inactive” throughout. Besides, the Potency result in test [12], in [13], in [16], in test [18] and in [19] was “inactive” in each case.

For the compound `CCN(Cc1c(F)cccc1Cl)c1c([N+](=O)[O-])cc(C(F)(F)F)cc1[N+](=O)[O-]`, the Potency is 27.5 µM (active) in [1], 54.9 µM (active) in test [3] and 43.6 µM (active) in test [15]. Besides, the Potency result in test [4], in [5], in test [6], in test [7], in test [8] and in test [9] was “inactive” in each case. Further, the Potency entry in [10], in test [11], in [12], in [13], in test [17] and in test [18] was “inactive” each time.

Turning to `O=C(O)c1ccccc1`, the Potency entry in test [1], in test [2], in test [4], in [5], in test [6] and in [7] was “inactive” in each case. In addition, the Potency result in [8], in [9], in [10], in [11], in [12] and in test [13] was “inactive” throughout. The Potency result in test [15], in test [20], in [16], in test [17] and in test [18] was “inactive” throughout.

With `O=CC(=O)c1ccccc1`, the Potency entry in [1], in [2], in test [4], in test [5], in test [6] and in test [7] was “inactive” each time. For the same compound, the Potency result in test [8], in test [9], in [11], in [12], in test [13] and in [14] was “inactive” each time. In addition, the Potency entry in [15], in test [16], in test [17] and in test [18] was “inactive” each time. Also, the max response in [3] was 13% (inactive).

Regarding `COc1ccc2cc(S(=O)(=O)N[C@H](CC(=O)N[C@H](Cc3ccc(CN4[C@H](C)CCC[C@@H]4C)cc3)C(=O)N(C)C(C)C)c3ccc4c(c3)OCO4)ccc2c1`, the Potency was 46.3 µM (active) in test [1]; 52 µM (active) in test [2]; 26.1 µM (active) in [3]; 52 µM (active) in test [5]; 52 µM (active) in [6]; 52 µM (active) in test [7]. In addition, the Potency in [8] was 52 µM (active); in [10] it was 52 µM (active); in test [12] it was 52 µM (active); in [14], 52 µM (active); in [15], 41.3 µM (active); in [20] it was 46.3 µM (active). The Potency in test [19] is 29 µM (active). Besides, the Potency entry in [9] and in test [11] was “inactive” in each case.

For `C1=CC2C3C=CC(C3)C2C1` (centres undefined), the Potency entry in test [1], in test [2], in test [5], in test [6], in test [7] and in test [8] was “inactive” each time. For the same compound, the Potency result in test [9], in test [11], in [12], in test [15], in [20] and in [17] was “inactive” throughout. Besides, the Potency result in [18] is “inactive”. In [3], the max response is 0.978% (inactive). Besides, in test [13], the Potency is 54 µM (active).

Regarding `O=C1NC(=O)C(c2ccccc2)(c2ccccc2)N1`, the Potency entry in [1], in test [2], in [6], in [9], in [11] and in test [15] was “inactive” throughout. The Potency entry in test [17] and in test [19] was “inactive” each time. In addition, the max response in [3] was -30.3% (inactive) and -21% (inactive). For the same compound, the Potency entry was “inactive and 23.9 µM (active)” in [5]; “inactive and 23.9 µM (active)” in test [7]; “inactive and 23.9 µM (active)” in test [8]; “inactive and 19 µM (active)” in [10]; “inactive and 21.3 µM (active)” in [12]; “inactive and 21.3 µM (active)” in test [13]. In addition, in test [18], the Potency entry is “inactive and 23.9 µM (active)”.

Take `CN(C)C(=S)SC(=S)N(C)C`: the Potency in test [1] was 2.24 µM (active) and 2.75 µM (active) and 6.74 µM (active); in [3], 1.59 µM (active) and 1.23 µM (active) and 6.01 µM (active); in test [4] it was 3.99 µM (active) and 21.9 µM (active); in [5], “inactive and 3.89 µM (active)”; in test [6] it was 1.55 µM (active) and 3.38 µM (active); in test [7], 3.17 µM (active) and 2.45 µM (active) and 2.39 µM (active). Besides, the Potency was 2.52 µM (active) and 1.38 µM (active) and 2.39 µM (active) in [8]; 2.52 µM (active) and 8.71 µM (active) and 3.01 µM (active) in test [10]; 2.52 µM (active) and 1.95 µM (active) and 2.68 µM (active) in test [12]; 2.24 µM (active) and 2.19 µM (active) and 6.74 µM (active) in [15]; 2.5 µM (active) and 5.45 µM (active) and 3.76 µM (active) in test [19]. The Potency entry in test [9], in [11], in test [13], in [20], in test [16] and in [17] was “inactive” each time. For the same compound, the Potency entry in test [18] was “inactive”.
